Measurements published in PubChem BioAssay AID1159580 (chemical genetic matrix, 2015).
“And” between values parts separate entries of the source, which are not always exact repeats. Identical values can stand only once. Among all 5,500 compounds or so, about 2,000 (36%) were called active. Inconclusive results (about 18%) are left out. Cut-off read from the data, not from the text of the source: active = normalized growth mostly below about 0.91 (no sharp cut-off); inconclusive = no clear call, values can overlap the other calls; inactive = mostly above about 0.92. Some of the results follow.

Test: chemical genetic growth profiling, strain panel (AID 1159580);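 note: tested at 20 µM; growth read once vehicle control cultures reached saturation at 30 °C; 1 = growth at the plate median or of vehicle wells; lower values mean less growth of the strain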
Conditions: S. cerevisiae deletion strains, growth OD

Measured: normalized growth

CC12CCC(CC1)C(C)(C)O2
inactive: locus YAL013W, strain DEP1, stronger effect = lower value 1 | locus YAL021C, strain ccr4, stronger effect = lower value 0.963 | locus YAL026C, strain drs2, stronger effect = lower value 0.973 | locus YAL030W, strain snc1, stronger effect = lower value 0.998 | locus YBL061C, strain skt5, stronger effect = lower value 0.967 | locus YBR009C, strain hhf1, stronger effect = lower value 0.994 | locus YBR021W, strain FUR4, stronger effect = lower value 1.02 | locus YBR023C, strain chs3, stronger effect = lower value 0.974 | locus YBR171W, strain sec66, stronger effect = lower value 0.966 | locus YBR229C, strain ROT2, stronger effect = lower value 1 | locus YBR231C, strain swc5, stronger effect = lower value 1.02 | locus YBR279W, strain paf1, stronger effect = lower value 0.988 | locus YCL011C, strain gbp2, stronger effect = lower value 0.974 | locus YCL016C, strain dcc1, stronger effect = lower value 0.986 | locus YCL029C, strain bik1, stronger effect = lower value 1.01 | locus YCL061C, strain MRC1, stronger effect = lower value 0.968 | locus YCL069W, strain vba3, stronger effect = lower value 0.977 | locus YCR088W, strain abp1, stronger effect = lower value 0.985 | locus YDL005C, strain med2, stronger effect = lower value 0.975 | locus YDL035C, strain GPR1, stronger effect = lower value 0.999 | locus YDL040C, strain nat1, stronger effect = lower value 0.997 | locus YDL074C, strain BRE1, stronger effect = lower value 1.02 | locus YDL101C, strain DUN1, stronger effect = lower value 1 | locus YDL185W, strain tfp1, stronger effect = lower value 1.01 | locus YDL192W, strain arf1, stronger effect = lower value 1.02 | locus YDR001C, strain nth1, stronger effect = lower value 0.995 | locus YDR069C, strain doa4, stronger effect = lower value 0.966 | locus YDR101C, strain arx1, stronger effect = lower value 0.996 | locus YDR137W, strain rgp1, stronger effect = lower value 1.04 | locus YDR150W, strain NUM1, stronger effect = lower value 1 | locus YDR159W, strain sac3, stronger effect = lower value 1.01 | locus YDR162C, strain NBP2, stronger effect = lower value 0.978 | locus YDR195W, strain ref2 0.982 | locus YDR297W, strain sur2, stronger effect = lower value 0.985 | locus YDR318W, strain mcm21, stronger effect = lower value 1.02 | locus YDR334W, strain swr1, stronger effect = lower value 0.974 | locus YDR335W, strain msn5, stronger effect = lower value 0.985 | locus YDR388W, stronger effect = lower value 1.02 | locus YDR392W, strain spt3, stronger effect = lower value 0.935 | locus YDR502C, strain sam2, stronger effect = lower value 1.01 | locus YEL003W, strain gim4, stronger effect = lower value 0.989 | locus YEL037C, strain rad23, stronger effect = lower value 0.97 | locus YEL061C, strain CIN8 (second series), stronger effect = lower value 0.98 | locus YEL061C, strain CIN8, stronger effect = lower value 1 | locus YER015W, strain faa2, stronger effect = lower value 0.979 | locus YER016W, strain bim1, stronger effect = lower value 0.992 | locus YER110C, stronger effect = lower value 1.02 | locus YER111C, strain swi4, stronger effect = lower value 0.97 | locus YER155C, strain BEM2 (second series), stronger effect = lower value 0.977 | locus YER155C, strain BEM2, stronger effect = lower value 1.01 | locus YER167W, strain BCK2, stronger effect = lower value 1 | locus YFR010W, strain ubp6, stronger effect = lower value 0.967 | locus YGL078C, strain dbp3, stronger effect = lower value 1.03 | locus YGL086W, strain mad1, stronger effect = lower value 0.986 | locus YGL167C, strain pmr1, stronger effect = lower value 0.979 | locus YGL173C, strain kem1, stronger effect = lower value 0.971 | locus YGL227W, strain vid30, stronger effect = lower value 0.986 | locus YGL240W, strain doc1, stronger effect = lower value 0.997 | locus YGL248W, strain PDE1, stronger effect = lower value 1.01 | locus YGL253W, strain hxk2, stronger effect = lower value 0.963 | locus YGR078C, strain PAC10, stronger effect = lower value 1 | locus YGR135W, strain pre9, stronger effect = lower value 1.06 | locus YGR229C, strain SMI1, stronger effect = lower value 0.999 | locus YGR252W, strain gcn5, stronger effect = lower value 1.04 | locus YHR013C, strain ard1, stronger effect = lower value 0.967 | locus YHR027C, strain rpn1, stronger effect = lower value 0.984 | locus YHR030C, strain SLT2, stronger effect = lower value 1.01 and 0.978 | locus YHR079C, strain IRE1 (second series), stronger effect = lower value 1.01 | locus YHR079C, strain IRE1, stronger effect = lower value 0.993 | locus YHR094C, strain hxt1, stronger effect = lower value 1.02 | locus YHR129C, strain ARP1, stronger effect = lower value 1.01 | locus YHR142W, strain chs7, stronger effect = lower value 0.979 | locus YHR200W, strain rpn10, stronger effect = lower value 1.01 | locus YIL066C, strain RNR3, stronger effect = lower value 0.998 | locus YIL073C, strain SPO22, stronger effect = lower value 1 | locus YIL125W, strain kgd1, stronger effect = lower value 1.02 | locus YIR030C, strain dcg1, stronger effect = lower value 1.03 | locus YJL092W, strain hpr5, stronger effect = lower value 0.954 | locus YJL095W, strain BCK1 (second series), stronger effect = lower value 0.97 | locus YJL095W, strain BCK1, stronger effect = lower value 1.03 and 0.991 | locus YJL115W, strain asf1, stronger effect = lower value 0.982 | locus YJL129C, strain trk1, stronger effect = lower value 0.966 | locus YJL134W, strain LCB3, stronger effect = lower value 1 | locus YJL154C, strain vps35, stronger effect = lower value 0.984 | locus YJL164C, strain tpk1, stronger effect = lower value 0.988 | locus YJL166W, strain qcr8, stronger effect = lower value 0.996 | locus YJL168C, strain set2, stronger effect = lower value 1.04
